High-throughput results deposited in PubChem by several laboratories.
Jurkat NFkB inh: inhibitors of the PMA/ionomycin-induced NF-kB reporter in Jurkat cells. PMA/ionomycin-induced NF-kB luciferase reporter, luminescence. inhibition, % at 4 µM. hit rate 0.53% among 330,000. AID 435003; in the data active = inhibition above about 50%
Gli-Sufu antag: Gli-Sufu pathway antagonism; Sufu-KO-LIGHT fibroblasts, Gli luciferase reporter luminescence; inhibition, % at 5 µM; hit rate 0.74% among 340,000; AID 588413;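 active = inhibition above about 55%, limit read from the data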
697 NFkB inh: inhibitors of the PMA/ionomycin-induced NF-kB reporter in 697 B cells; hit rate 0.33% among 330,000; inhibition, % at 4 µM; 697 B-cell NF-kB luciferase reporter, 16 h; AID 435022; in the data active = inhibition above about 35%
Beta apoptosis: blocks beta cell apoptosis. INS-1E cytokine-induced death, ATP luminescence, 48 h; percent of positive-control rescue, neutral wells zero. protection from apoptosis, % (test concentration not listed). hit rate 0.8% among 300,000;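 active = Every replicate reaches about 75%, or at least half do and their mean reaches it too, limit read from the data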;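 note: higher means more ATP so stronger rescue from cytokine killing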
Each line names hits and unclear results; the compound was inactive in the other large screens. Sampled rows, rich in hits. Any-hit rate of the full collection: about 1.8%.

Nc1ccc2nn(-c3cccc4ccccc34)nc2c1	Beta apoptosis 75
CCN(CC)c1ccc(N=Cc2ccccc2[N+](=O)[O-])cc1	Beta apoptosis 100
CCS(=O)(=O)c1ncc(Cl)c(C(=O)Nc2ccc(S(=O)(=O)N3CCC(C)CC3)cc2)n1	Beta apoptosis 108
N#CC1=C(N)SC(N)=C(C#N)C1c1ccnc2ccccc12	none
NS(=O)(=O)c1ccc2nc(NC(=O)c3ccc(Br)o3)sc2c1	none
CCc1nc(SCC(=O)Nc2ccccc2)c2c(=O)n(C)c(=O)n(C)c2n1	none
CCn1c(C)nc2cc(C(=O)OC(C(F)(F)C(F)F)C(F)(F)C(F)F)ccc21	Beta apoptosis 104
Cc1cc2nc(NCCCO)n(CC(=O)c3cc(C(C)(C)C)c(O)c(C(C)(C)C)c3)c2cc1C	Beta apoptosis 98
O=C(Nc1nc(-c2ccccn2)cs1)c1cc(Cl)ccc1[N+](=O)[O-]	Gli-Sufu antag 65, Beta apoptosis 93
COc1cccc(F)c1C(C[N+](=O)[O-])c1c(N)n(C)c(=O)n(C)c1=O (configuration not stated)	Beta apoptosis 97
COc1cc(C(=O)OCC(=O)c2ccc(S(=O)(=O)N3CCCCC3)cc2)cc(OC)c1OC	none
CS(=O)(=O)N(CC(=O)O)c1ccc(C23CC4CC(CC(C4)C2)C3)cc1	none
COc1cc(C(C[N+](=O)[O-])c2c(N)n(C)c(=O)n(C)c2=O)ccc1O (configuration not stated)	none
On1ccccc1=S	Gli-Sufu antag 74 (no result: Jurkat NFkB inh, 697 NFkB inh)
O=C(CC1C(=O)NCCN1Cc1ccc(-c2ccccc2)cc1)NC1CCC1 (configuration not stated)	Beta apoptosis 116
Clc1ccc(SCc2cc(N3CCOCC3)nc(-c3ccccn3)n2)cc1	Beta apoptosis 99
COc1cc(Br)cc(/C=N/NC(=O)Cc2ccc(C(F)(F)F)cc2[N+](=O)[O-])c1O	Beta apoptosis 100
N#C/C(=N\Nc1ccc(F)cc1)C(=N)N1CCCCC1	none
CCOc1ccccc1N(CC(=O)N/N=C/c1cc(Br)ccc1OC)S(C)(=O)=O	none
Cc1ccccc1NC(=O)CCc1c(C)nn(-c2ccc(N3CCCCC3)nn2)c1C	none (no result: Beta apoptosis)
COc1cccc(C(=O)Nc2cccc(SC)c2)c1	none
CCn1c(C)cc(C(=O)COC(=O)c2cccnc2SC)c1C	none
CCOC(=O)C1=C(C)NC(=S)NC1c1ccc(-c2cccc(Cl)c2C)o1 (configuration not stated)	none
O=S(=O)(c1ccc(F)c(F)c1F)N1CCN(c2ncnc3sccc23)CC1	Beta apoptosis 87
Cc1ccc(F)c([C@H]2C3C=CCC(c4ccccc4)C3C(=O)N2Cc2ccccc2)c1 (some centres not stated)	Beta apoptosis 109
O=C(c1ccc([N+](=O)[O-])s1)N1CCN(c2cccc(Cl)c2)CC1	Beta apoptosis 92
O=C(Nc1nc(-c2ccccn2)cs1)Nc1ccc(F)cc1F	Beta apoptosis 77
COC1=C(N)C(=O)c2nc(-c3nc(C(=O)O)c(C)c(-c4ccc(OC)c(OC)c4O)c3N)ccc2C1=O	Gli-Sufu antag 89 (no result: Beta apoptosis)
O=C(N/N=C/c1ccc([N+](=O)[O-])o1)c1ccc(O)cc1	Beta apoptosis 100 (no result: Jurkat NFkB inh, 697 NFkB inh)
CCS(=O)(=O)c1ncc(Cl)c(C(=O)Nc2ccccc2OC)n1	Beta apoptosis 84
CC(=NNC(=S)SCc1ccccc1)c1ccccn1	Gli-Sufu antag 78 (no result: Jurkat NFkB inh, 697 NFkB inh, Beta apoptosis)
CC(=O)c1cccc(NC(=O)c2ccc(NS(C)(=O)=O)cc2)c1	none (no result: Beta apoptosis)
CC(O)CNc1nc2sc3c(c2c(=O)n1Cc1ccco1)CCCCC3 (configuration not stated)	Beta apoptosis 91
CCCC(=O)N(CCN(C(=O)CCC)c1ccccc1)c1ccccc1	Beta apoptosis 79
N#Cc1ccc(-c2csc(NNC(=O)c3ccc(Br)cc3)n2)cc1	Beta apoptosis 78
c1ccc(CNc2c3ccccc3nc3ccccc23)cc1	Beta apoptosis 98
CCCOc1ccc2c3c(c(=O)oc2c1OCCC)CCCC3	Beta apoptosis 100
Cc1cc(C2=NNC(=NC3CC3)SC2)c(C)n1-c1ccccc1	Gli-Sufu antag 91 (no result: Jurkat NFkB inh, 697 NFkB inh, Beta apoptosis)
CCCCn1nc2cc(C(=O)NCc3ccc4c(c3)OCO4)ccc2c1OCC	none
CC(=O)Nc1cc(C(=O)N2CCCC2)ccc1Sc1ccc(Cl)cc1	none
O=C(Nc1nc(-c2ccccn2)cs1)c1ccccc1-n1cnnn1	Beta apoptosis 78
C=CC[C@@]12C=C(OC)C(=O)C(OC)=C1O[C@H](c1ccc3c(c1)OCO3)[C@H]2C	none
O=C(Nc1nc(-c2ccccn2)cs1)c1ccc([N+](=O)[O-])o1	Beta apoptosis 90
COc1ccc(OCCN2CCOCC2)cc1	none
O=[N+]([O-])c1ccc(N2CCN(C(=S)Nc3ccc(F)cc3)CC2)cc1	Beta apoptosis 76
O=C(NCc1cccnc1)/C(=C/c1ccc(-c2cccc(Cl)c2)o1)S(=O)(=O)c1ccccc1	Beta apoptosis 112
COc1ccccc1NC(=O)CN(c1ccc(C23CC4CC(CC(C4)C2)C3)cc1)S(C)(=O)=O	Beta apoptosis 101
CNC[C@H](Cc1ccccc1)NC[C@@H](Cc1cccc2ccccc12)NCCc1ccc(C)cc1	Beta apoptosis 107
COc1cc2c(cc1OC)C(COc1ccc(F)cc1)N(C(C)=O)CC2 (configuration not stated)	none
O=C(N/N=C/c1ccc([N+](=O)[O-])o1)c1cc2ccccc2o1	Beta apoptosis 100
COC(=O)c1ccccc1NS(=O)(=O)c1ccc(O)c(C(=O)O)c1	none
CC(=O)c1cnc2c(-c3ccc(Cl)cc3)cnn2c1C	none
Cc1ccccc1/C=N/Nc1ccnc2cc(Cl)ccc12	Beta apoptosis 95 (no result: Jurkat NFkB inh, 697 NFkB inh)
Cc1cccc2sc(NNC(=O)c3ccc(S(=O)(=O)N4CC(C)CC(C)C4)cc3)nc12 (configuration not stated)	Beta apoptosis 110
N=c1c(C(=O)NC2CCCC2)cc2c(=O)n3ccccc3nc2n1CC1CCCO1 (configuration not stated)	none (no result: Beta apoptosis)
OC1(c2ccc(Br)cc2)CCNCC1	none
Clc1cccc(CN2CCCCCC2)c1	none
COc1ccc(-c2c(C)nc3c(-c4ccccn4)cnn3c2N)cc1	none (no result: Jurkat NFkB inh, 697 NFkB inh)
CC(=O)Nc1ccc(NC(=O)COC(=O)c2cc(S(=O)(=O)N3CCCC3)ccc2O)cc1	none
CC1CN(CC(O)COC(c2ccc(Cl)cc2)c2ccc(Cl)cc2)CC(C)O1 (configuration not stated)	Beta apoptosis 106
COc1ccccc1NC(=O)c1nc(S(=O)(=O)Cc2ccccc2)ncc1Cl	Beta apoptosis 77
c1ccc2c(c1)nc(N1CCOCC1)c1c3ccccc3[nH]c21	none
COc1ccc(CN2CCc3ccccc3C2)c(OC)c1	none
O=c1cnn(Cc2ccc(F)cc2)c2ccccc12	none
COCCCN=C1NN=C(c2cc(C)n(Cc3ccco3)c2C)CS1	none
O=C(Nc1cccc(-c2nc3ccccc3s2)c1)c1ccc2c(c1)OCO2	none
CCCNC(=O)c1c(N)n(-c2cccc(OC)c2)c2nc3ccccc3nc12	Beta apoptosis 104
